Test results from PubChem BioAssay (NCI).
Compounds without any hit were thinned out: in the full panel of roughly 83,000, 20% have a hit.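 Step 1: grow cells in 96-well plates. Step 2: add test compound at a single concentration. Step 3: incubate 48 h. Step 4: record percent growth.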 Values without a mark were called inactive. The source made the active and inactive calls. Rule for the calls: active = growth percent below 10; inactive = the rest.

Assays:
Test in all cases: NCI-60 one-dose screen, 48 h (100 = growth as untreated, 0 = no growth, -100 = all killed)
Details in all cases: 10 µM unless noted
HCT-15 colon = system: HCT-15 colon
HT29 colon = system: HT29 colon
SNB-75 CNS = system: SNB-75 CNS
SNB-19 CNS = system: SNB-19 CNS
U251 CNS = system: U251 CNS
PC-3 prostate = system: PC-3 prostate
SK-MEL-5 melanoma = system: SK-MEL-5 melanoma
UACC-62 melanoma = system: UACC-62 melanoma
LOX IMVI melanoma = system: LOX IMVI melanoma
SK-MEL-28 melanoma = system: SK-MEL-28 melanoma

| SMILES | growth (HCT-15 colon) | growth (HT29 colon) | growth (SNB-75 CNS) | growth (SNB-19 CNS) | growth (U251 CNS) | growth (PC-3 prostate) | growth (SK-MEL-5 melanoma) | growth (UACC-62 melanoma) | growth (LOX IMVI melanoma) | growth (SK-MEL-28 melanoma) |
| --- | --- | --- | --- | --- | --- | --- | --- | --- | --- | --- |
| OB(O)c1cccc(-c2nc3ccc4[nH]ncc4c3c3c2CCCC3)c1 | 37.6% | 48.1% | -30.6% (active) | 78.4% | 56.7% | 53.9% | 68.1% | 35.5% | 35.6% | 91.9% |
| CCN1C(=O)N(CC)C2C1NN=c1s/c(=C\c3cccc([N+](=O)[O-])c3)c(=O)n12 (stereo not given) | 11.6% | 5.6% (active) | 22% | 31.5% | 13.7% | 33.7% | -5.71% (active) | 32.5% | 16.7% | 61.4% |
| O=C(/C=C/c1ccc(Cl)cc1)c1cccc(Nc2nc(Nc3ccccc3)nc(Nc3ccccc3)n2)c1 | 83.9% | 99.1% | 71.9% | 111% | 82.7% | 87.9% | 85.6% | 96.9% | 88.2% | 100% |
| O=C(CSc1nc(-c2ccccc2)[nH]c1S(=O)(=O)c1ccccc1)NC1CC1 | 28.2% | 95.1% | 98.1% | 101% | 20.1% | 80.8% | 35.6% | 94.6% | 44.8% | 120% |
| C=CCn1cc(-c2nc3ccccc3s2)c2cc(-c3ccc4c5c(cccc35)C(=O)N(N)C4=O)ccc21 | 98% | 105% | 85.1% | 97.2% | 104% | 88.2% | 96.5% | 86.9% | 95.9% | 109% |
| CCCCCC(=O)OCC(=O)O[C@@H]1C[C@]2(C(C)C)O[C@@]1(C)[C@@H]1CC[C@@H](C)[C@H]1[C@@H]2OC(=O)/C=C/c1ccccc1 | 68.8% | 56.1% | 89% | 87% | 65.9% | 55.5% | 95.7% | 62.1% | 68.6% | 101% |
| COc1cc2c(c(OC)c1OC)CCC(c1cccc(C(=O)Nc3cccc(Br)c3)c1)O2 (stereo not given) | 67% | 58.1% | 69% | 81.6% | 71.5% | 49.1% | 55.6% | 52.8% | 74% | 87.9% |
| CCOC(=O)c1ccc2[nH]c(O)c(C(=Nc3ccc(N(C)C(=O)CN4CCN(C)CC4)cc3)c3ccccc3)c2c1 | -23.6% (active) | -33.8% (active) | -99.2% (active) | 2.34% (active) | -86.4% (active) | 4.9% (active) | -94% (active) | 17% | -93.2% (active) | -11.9% (active) |
| CCOc1nc(-c2ccccc2)cc2c(O)c(C(=O)NN)[nH]c(=O)c12 | 106% | 114% | 86.4% | 106% | 106% | 83% | 105% | 106% | 101% | 99.8% |
| COC(=O)c1cc(-c2ccc(OC)cc2)[nH]c1N/N=C/c1c(Cl)cccc1Cl | 16.4% | -56.5% (active) | -10.6% (active) | 19.1% | 7.09% (active) | 16.2% | -2.73% (active) | 21.3% | 24.2% | 34% |
| O=C(Nn1c2c(sc1=Nc1ccccc1)C(=O)c1ccccc1C2=O)c1cc2ccc1CCc1ccc(cc1)CC2 | 51.3% | 91.8% | 36.3% | 60.7% | 82.6% | 66.3% | 39.7% | 70.8% | 62.2% | 92.4% |
| CC(C)=CCC[C@](C)(O)[C@H]1CC[C@]2(C)[C@@H]1CC[C@@H]1[C@@]3(C)Cc4nccnc4C(C)(C)[C@@H]3CC[C@]12C | 70.4% | 42% | 91.6% | 94% | 78.2% | 44.6% | 65.8% | 66.9% | 83.7% | 95.6% |
| O=C(Nc1nc2ccc(F)cc2s1)c1cccnc1Nc1ccc(Cl)cc1 | 29% | 30.1% | 62.2% | 26.4% | 21.6% | 14% | 5.56% (active) | 28.4% | 48.3% | 61.9% |
| COc1ccc(-c2nnc(-c3ccc4c(c3)nc(-c3ccncc3)n4C3CCCCC3)o2)cc1 | 53.6% | 53% | 72.2% | 89.4% | 59.7% | 49.7% | 17.2% | 68.3% | 72.5% | 94.6% |
| CCOC(=O)c1cn2ncnc(Oc3ccc(NC(=O)NC4CCCCC4)c(Cl)c3)c2c1C | 69.4% | 81.6% | 0.475% (active) | 66.1% | 49.3% | 67.7% | 84.5% | 80.4% | 54.9% | 93.9% |
| COc1ccc(C(=O)Nc2cccc(C3CC(=O)c4c(cc(OC)c(OC)c4OC)O3)c2)cc1 (stereo not given) | 13.3% | 6.28% (active) | -11.4% (active) | 18.3% | 9.47% (active) | 20.4% | 9.7% (active) | 25.5% | 26.1% | 56.3% |
| COc1cc(CNS(=O)(=O)c2ccc(C)cc2)ccc1OCc1cn(-c2ccc(F)cc2)nn1 | 92.5% | 85.1% | 81% | 102% | 97.3% | 83.6% | 56.7% | 71.8% | 102% | 87.9% |
| Fc1cc2c(cc1Cl)N(c1ncnc3ccc(-c4cnc5[nH]ncc5c4)cc13)CC2 | 58.8% | 56.3% | 19.7% | 69.4% | 76.6% | 53.9% | 85.2% | 58.1% | 47.2% | 83.4% |
| C#Cc1ccc(NC(=O)c2ccc(/C=C/C(=O)c3nccn3C)cc2)cc1 | -44.4% (active) | -17.3% (active) | -98.3% (active) | -78.9% (active) | -67% (active) | -56.2% (active) | -94.3% (active) | -50.7% (active) | -93% (active) | -30.7% (active) |
| COCCn1c(-c2csc(-c3cn(C)c4ccc(OC)cc34)n2)cc2cccnc21 | 7.45% (active) | 5% (active) | 72.4% | 85.3% | 48.4% | 19.2% | 65.2% | 82.1% | -22.6% (active) | 85.1% |
| COc1cc(-c2cc(-c3cccs3)c(C#N)c(N3CCOCC3)n2)cc(OC)c1OC | 25.2% | 22.2% | 69.2% | 95.2% | 52.9% | 67% | 45.7% | 63.6% | 81.5% | 91.4% |
| O=C1COCCN1c1ccc(Nc2nc(Cl)nc(OCc3cn(Cc4ccccc4)nn3)n2)cc1 | 93.3% | 90.8% | 101% | 90.3% | 83.4% | 89.4% | 95.8% | 92.2% | 75.7% | 101% |
| Cc1cc2c(O)c(-c3cc(Cl)ccc3Cl)c3sc(=O)oc3c2cc1C | 74.5% | 103% | 61.2% | 77.6% | 45.4% | 29.2% | 42.5% | 52.2% | 78.4% | 81% |
| COc1ccc2[nH]cc(-c3nc(-c4cn(C)c5c(Cl)nccc45)cs3)c2c1 | 0.0691% (active) | 9.12% (active) | 61.6% | 79.2% | 16.3% | 23.4% | 34.5% | 43.8% | 21% | 46% |
| CC(=O)N1N=C(c2ccc(Nc3nc(Nc4ccc(Cl)cc4)nc(Nc4ccc(Cl)cc4)n3)cc2)CC1c1ccco1 (stereo not given) | 85.7% | 97.8% | 112% | 101% | 81.7% | 87.6% | 75.9% | 89.9% | 95.7% | 111% |
| C[C@]12CC[C@@H]3c4ccc(O)c([N+](=O)[O-])c4CC[C@H]3[C@@H]1CCC2=O | 94.4% | 95.5% | 58.1% | 107% | 93.2% | 97% | 82.3% | 87.3% | 90.7% | 115% |
| C=C(C)[C@@H]1CC[C@]2(C(=O)NCCNCCN)CC[C@]3(C)[C@H](CC[C@@H]4[C@@]5(C)C/C(=C/c6ccncc6)C(=O)C(C)(C)[C@@H]5CC[C@]43C)[C@@H]12 | 91.4% | 96% | 78.1% | 90.2% | 91.2% | 88.8% | 96.3% | 86.6% | 96% | 99.2% |
